# TDP1 cell CPT: DT40-hTDP1 cell growth loss with CPT; chicken DT40 Tdp1-/-;hTDP1 cells + 20 nM CPT, ATP luminescence, 48 h; Potency, µM (series often up to 46.2 µM), without a hit: at the top dose activity change, negative = growth inhibition, most hits filed as inhibitors; actives 12% (n = 420,000); AID 686979; further: on the % scale 0 is the no-effect control and ±100 the full control effect; nearly all actives have a fitted effect of over 55% in size
#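 Chicken DT40 Tdp1-/- cells stably complemented with human TDP1 were seeded at 400 cells/well in medium containing 20 nM camptothecin, exposed to pin-transferred compounds, and grown at 37 °C for at least 48 hr. Viability was read as ATP luminescence.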
# S2 tox: viability counter-screen for ATXN expression inhibitors. S2 cells (HEK-293 line with an ATXN2-luciferase reporter) viability, CellTiter-Fluor protease fluorescence, 24 h. Potency, µM (top dose mostly 56.7 µM), actives largely listed as cytotoxic. actives 0.49% (n = 400,000); further: nearly all actives have a fitted effect of over 40% in size
# HepG2 viability: HepG2 cytotoxicity, counter-screen for TGF-b inhibitors; actives 0.76% (n = 410,000); Potency, µM (highest dose often 46.1 µM), inactives show at the highest dose activity change, negative = cytotoxicity, usual class: cytotoxic; HepG2 CAGA-GFP viability, ATP luminescence, 18 h
#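 HepG2 CAGA-GFP cells (1000/well, DMEM with 1% FBS) received compound, then TGF-beta at 500 pg/mL final, and were incubated 18 hours at 37 degrees C. Viability was read by CellTiter-Glo luminescence. Media-only wells were set as complete cell-killing and DMSO as no toxicity.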
# ATXN2 expr inh: inhibitors of ATXN2 expression. HEK-293 ATXN2-luciferase reporter, luminescence, 24 h. Potency, µM (doses to about 57 µM), for inactives: top-dose activity change, negative = inhibition, actives largely listed as inhibitors. actives 0.72% (n = 360,000). AID 1745845; further: on the % scale 0 is the no-effect control and ±100 the full control effect; nearly all actives have a fitted effect of over 55% in size
#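 qHTS (up to 57 uM final) was run with 24 h compound exposure of reporter cells at 37 °C. Each well was multiplexed: SteadyGlo luminescence measured ATXN2-luciferase expression after a fluorogenic Gly-Phe-AFC viability readout (25 uM final).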
# TGFb inhibitor: blocks TGF-b signaling. HepG2 CAGA-GFP TGF-b/SMAD3 reporter, GFP fluorescence, 18 h; TGF-beta stimulated, 500 pg/mL final. Potency, µM (highest dose often 46.1 µM), for the others: at the highest dose activity, negative = inhibition, actives largely listed as inhibitors. actives 1.2% (n = 410,000); further: on the % scale 0 is the no-effect control and ±100 the full control effect; nearly all actives have a fitted effect of over 65% in size
#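 Inhibition of TGF-beta-driven CAGA-GFP reporter expression in HEPG2 cells is measured by cellular GFP fluorescence after 18 h stimulation with 500 pg/mL recombinant TGF-beta in 1% FBS medium at 37 degrees C.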
# DT40 TDP1 no CPT: qHTS for Inhibitors of human tyrosyl-DNA phosphodiesterase 1 (TDP1): qHTS in cells in absence of CPT; DT40 Tdp1-/- hTDP1 cells, no CPT, ATP luminescence, 48 h; actives 15% (n = 420,000); Potency, µM (series often up to 46.2 µM), without a hit: at the top dose activity change, negative = growth inhibition, most hits filed as inhibitors; further: on the % scale 0 is the no-effect control and ±100 the full control effect; nearly all actives have a fitted effect of over 55% in size
#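 Readout: luminescence from CellTiter-Glo after 30 min in the dark at RT. Cells: DT40 Tdp1-/- with stable hTDP1, 400/well. Exposure: compounds alone, ≥48 hr, 37 °C.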
# Starred values were filed as active, the others as inactive; i = inactive; u = inconclusive; x = no result shown. Only some compounds are listed: those with a hit (about 17% of all), similar ones and a draw of the others. The call rests on the fitted dose curve; in most records, active means well fitted curve in the direction sought with a large enough effect; inconclusive means small, poorly fitted or top-dose-only effect, or another doubt; inactive means no such curve, though single readings can be large; an effect the other way counts as inactive or inconclusive. Potency means the concentration at half of the fitted maximal effect.
SMILES,TDP1 cell CPT,S2 tox,HepG2 viability,ATXN2 expr inh,TGFb inhibitor,DT40 TDP1 no CPT
COC(=O)c1ccc(NC(=O)c2c(C(=O)Nc3ccccc3)sc3nc(C)cc(=O)n23)cc1,-4%,i,-2%,x,10%,0%
CN1CCN(c2ccc(CNC(=O)C3Cc4c(-c5ccc6c(c5)OCO6)ccnc4O3)cc2)CC1 (stereo not given),-10%,i,-6%,19%,7%,u
Cc1cc(C=C2C(=O)c3ccccc3C2=O)c(C)n1-c1ccc(C(=O)O)cc1,-13%,u,-15%,-23%,-8%,-17%
Cc1ccc2c(CC(=O)Nc3cccc(Cl)c3C)coc2c1,-6%,i,-3%,15%,1%,1%
COc1ccc(NC2=NCC(Cc3ccc(Br)cc3)S2)cc1 (stereo not given),u,u,-40%,u,u,26µM*
CCc1nnc(NC(=O)CSc2nc3[nH]c(=O)cc(O)c3s2)s1,6.5µM*,i,4%,5%,-1%,6.5µM*
O=C(CCn1c(=O)c2sccc2n(Cc2cccc(F)c2)c1=O)NCc1ccc2c(c1)OCO2,-3%,x,2%,x,-9%,1%
Cc1nn(-c2ccccc2)c(N2CCCC2)c1/C=N/Nc1ccc(S(N)(=O)=O)cc1[N+](=O)[O-],16µM*,i,-21%,30%,u,15µM*
CCn1cc(C(=O)N(CCC(C)C)c2c(N)n(Cc3ccccc3)c(=O)[nH]c2=O)c(=O)c2ccc(C)nc21,-5%,i,-9%,1%,-14%,-24%
CC(C(=O)NCC1CCCCC1)N(C)Cc1ccc(Cl)cc1 (stereo not given),u,i,-10%,-8%,-9%,18µM*
O=C(Nc1ccc(-c2ccc(N3CCCCC3)nn2)cc1)c1ccco1,u,i,-12%,7%,-1%,26µM*
CCOc1ccccc1NC(=O)Cn1c(=O)n(Cc2ccccc2)c(=O)c2cccnc21,-3%,i,-4%,-3%,2%,-1%
O=c1cc(N2CCCCC2)c(-c2ccccc2)nn1Cc1c(Cl)cccc1Cl,u,u,18µM*,u,10µM*,16µM*
Cc1cc(S(=O)(=O)NCc2ccco2)c(C)cc1Cl,u,i,7%,-4%,2%,u
Cc1ccc(/C=C/C(=O)c2ccc([N+](=O)[O-])o2)cc1,1.6µM*,8.9µM*,-19%,u,7.9µM*,2.1µM*
O=C(NCc1ccccc1)c1cc(C2CCCCN2C(=O)c2cccs2)on1 (stereo not given),18µM*,i,-33%,-3%,-5%,u
CC(C)(C)S(=O)(=O)N1Cc2cc(CO)cc(CCO)c2[C@@H]1CCO,7%,i,1%,6%,-5%,-2%
COc1ccc(OC)c2[nH]c(C(=O)N/N=C/c3ccccc3O)cc12,5.2µM*,i,-12%,x,u,3.7µM*
O=C1CNC(=S)N1Cc1ccc(F)cc1,-9%,i,-15%,x,1%,-17%
Nc1ccccc1NC(=O)c1ccccc1,21µM*,i,-45%,2%,10%,18µM*
CCN(c1ccccc1)S(=O)(=O)c1ccc(Cl)c(NC(=O)CNCc2ccccc2OC)c1,u,i,-36%,-12%,-3%,u
O=C(Cn1ncc2c([nH]c3ccccc32)c1=O)Nc1cccc(C(F)(F)F)c1,1%,i,-34%,17%,-1%,2%
O=C(OCc1ccccc1)N1CCC2CC1c1cc(-c3ccc(F)cc3)ccc12 (stereo not given),u,i,-42%,32%,-22%,u

# High-throughput results: PubChem BioAssay, National Center for Advancing Translational Sciences (NCATS)
